Laboratory results reported in PubChem BioAssay (Tox21).
Values joined by “and” are separate entries in the source; they are usually repeats but may differ in a detail not shown here. Equal values may be shown once. Records with an inconclusive call do not appear. A call without a number means that no potency is given here. Some structures have more than one record in an assay (separate samples or runs), and their calls can disagree. Active and inactive are the calls of the source. Unless noted, calls come from the whole dose curve; as a rule, active = well fitted curve in the direction sought with a large enough effect in the repeat runs; inconclusive = weak or mixed curves; inactive = no such curve, though single readings can be large; an effect the other way counts as inactive or inconclusive.

Assays:
[1] = A CellTox Green Cytotoxicity Assay to monitor cytotoxicity in HepG2 cells - 8 hour (AID 1224890); note: nearly all actives have a fitted effect of over 45% in size; note: potency is the fitted concentration of half-maximal effect
Procedure, shortened: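 First, HepG2 cells (600/well) mixed with reagent were plated; second, after 5 h at 37 C they received compounds via pintool; third, fluorescence was measured at 0 h through 40 h at 8 h intervals.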

[2] = qHTS assay to identify small molecule antagonists of the estrogen receptor alpha (ER-alpha) signaling pathway using the BG1 cell line in the presence of 0.1 nM 17-beta-estradiol - cell viability counter screen (AID 1259241); note: nearly all actives have a fitted effect of over 40% in size
Procedure, shortened: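 Following 5 days in phenol red-free medium with charcoal-stripped serum, VM7Luc4E2 cells received test compounds alongside 0.1 nM 17beta-estradiol (final) at 37C for 22 hr. Live cells were then quantified via protease-substrate fluorescence.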

[3] = qHTS assay to identify small molecule antagonists of the androgen receptor (AR) signaling pathway using the MDA cell line in the presence of 0.5 nM R1881 - cell viability counter screen (AID 1259242); note: nearly all actives have a fitted effect of over 45% in size
Procedure, shortened: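 qHTS format. MDA-kb2 (MMTV-luc, AR/GR responsive) + cpd + 0.5 nM R1881 final, 16 hr 37C/0% CO2 → CellTiter-Fluor 30 min → fluorescence intensity.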

[4] = biological target: Androgen receptor (Homo sapiens) (UniProt P10275); test: qHTS assay to identify small molecule antagonists of the androgen receptor (AR) signaling pathway using the MDA cell line in the presence of 0.5 nM R1881 (AID 1259243); note: nearly all actives have a fitted effect of over 50% in size; note: potency is the fitted concentration of half-maximal effect
Androgen receptor (Homo sapiens), sequence (P10275 whole entry, looked up): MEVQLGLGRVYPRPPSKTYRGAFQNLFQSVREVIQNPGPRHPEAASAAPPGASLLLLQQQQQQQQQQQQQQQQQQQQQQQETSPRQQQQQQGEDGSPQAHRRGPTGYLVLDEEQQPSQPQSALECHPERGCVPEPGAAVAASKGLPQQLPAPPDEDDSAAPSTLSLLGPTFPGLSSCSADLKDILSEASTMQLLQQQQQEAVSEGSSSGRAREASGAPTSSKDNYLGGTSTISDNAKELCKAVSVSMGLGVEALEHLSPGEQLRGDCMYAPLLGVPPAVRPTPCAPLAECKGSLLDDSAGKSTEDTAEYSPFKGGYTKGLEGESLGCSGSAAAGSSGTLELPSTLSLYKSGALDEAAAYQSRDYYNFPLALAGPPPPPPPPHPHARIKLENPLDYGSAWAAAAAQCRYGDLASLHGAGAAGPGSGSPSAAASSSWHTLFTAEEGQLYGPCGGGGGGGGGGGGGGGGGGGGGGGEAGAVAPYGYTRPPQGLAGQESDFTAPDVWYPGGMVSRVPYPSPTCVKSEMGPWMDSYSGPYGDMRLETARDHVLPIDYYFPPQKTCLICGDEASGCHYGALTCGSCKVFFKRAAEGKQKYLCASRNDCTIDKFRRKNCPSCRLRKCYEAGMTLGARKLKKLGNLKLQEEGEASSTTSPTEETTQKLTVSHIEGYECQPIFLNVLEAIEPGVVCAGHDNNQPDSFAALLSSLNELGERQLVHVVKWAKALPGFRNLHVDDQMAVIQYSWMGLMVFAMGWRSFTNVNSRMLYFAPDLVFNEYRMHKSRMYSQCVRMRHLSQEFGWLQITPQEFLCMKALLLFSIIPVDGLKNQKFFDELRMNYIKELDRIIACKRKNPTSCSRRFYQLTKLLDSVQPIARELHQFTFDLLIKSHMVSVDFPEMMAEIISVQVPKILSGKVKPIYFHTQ
Procedure, shortened: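 Antagonist mode quantitative HTS in MDA-kb2 MMTV-luciferase cells, agonist R1881 at 0.5 nM final, 16 hr exposure at 37C and 0% CO2, luminescent detection.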

[5] = biological target: Estrogen receptor (Homo sapiens) (UniProt P03372); test: qHTS assay to identify small molecule antagonists of the estrogen receptor alpha (ER-alpha) signaling pathway using the BG1 cell line in the presence of 0.1 nM 17-beta-estradiol (AID 1259244); note: nearly all actives have a fitted effect of over 50% in size
Estrogen receptor (Homo sapiens), sequence (P03372 whole entry, looked up): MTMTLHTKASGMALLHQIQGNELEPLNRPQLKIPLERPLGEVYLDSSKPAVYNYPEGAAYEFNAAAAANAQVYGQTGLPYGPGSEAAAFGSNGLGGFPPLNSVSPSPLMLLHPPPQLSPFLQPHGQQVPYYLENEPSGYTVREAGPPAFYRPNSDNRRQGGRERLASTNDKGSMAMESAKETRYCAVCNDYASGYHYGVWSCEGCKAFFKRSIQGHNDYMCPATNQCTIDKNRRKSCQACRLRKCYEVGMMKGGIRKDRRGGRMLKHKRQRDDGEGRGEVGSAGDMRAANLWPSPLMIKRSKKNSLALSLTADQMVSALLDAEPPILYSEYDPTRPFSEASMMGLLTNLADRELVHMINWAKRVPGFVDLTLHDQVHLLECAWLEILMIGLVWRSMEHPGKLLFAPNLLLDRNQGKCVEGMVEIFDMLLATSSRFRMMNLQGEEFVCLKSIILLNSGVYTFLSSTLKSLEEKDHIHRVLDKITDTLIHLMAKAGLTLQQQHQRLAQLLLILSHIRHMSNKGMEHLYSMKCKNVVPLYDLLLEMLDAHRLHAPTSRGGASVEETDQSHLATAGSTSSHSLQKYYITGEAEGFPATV
Procedure, shortened: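 Reporter is a stably transfected luciferase under four estrogen responsive elements in VM7Luc4E2 cells expressing native full-length ER-alpha; inhibition of 0.1 nM (final) 17beta-estradiol-driven signal over 22 h is read by luminescence.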

[6] = qHTS assay to identify small molecule HDAC inhibitors (AID 1259364);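 note: wild-type HCT-116 cells with endogenous class I/II HDAC activity; top concentration of the series differs between compounds; nearly all actives have a fitted effect of over 45% in size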
Procedure, shortened: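 Quantitative high-throughput format: overnight-seeded HCT-116 cells got compounds for 2 hr at 37C; HDAC-Glo I/II reagent added, 30 min RT, luminescence measured.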

[7] = qHTS assay to identify small molecule HDAC inhibitors - cell viability counter screen (AID 1259365); note: series mostly up to about 92 µM; nearly all actives have a fitted effect of over 50% in size
Procedure, shortened: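 HCT-116 wild-type, overnight attachment; 2hr drug exposure, 37C; CellTiter-Glo luminescent ATP readout after 30min RT.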

[8] = qHTS assay to identify small molecule agonists of the sonic hedgehog signaling (Shh) pathway - cell viability counter screen (AID 1259366); note: nearly all actives have a fitted effect of over 50% in size
Procedure, shortened: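 Compounds in DMSO were pin-transferred onto 3T3 Gli1-Luc cells that had settled 4hr; plates then stood 24hr at 37C and 5% CO2. One hour before the end, CellTiter-Fluor was added and fluorescence recorded.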

[9] = qHTS assay to identify small molecule antagonists of the sonic hedgehog signaling (Shh) pathway - cell viability counter screen (AID 1259367); note: nearly all actives have a fitted effect of over 55% in size
Procedure, shortened: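 Fluorescence read-out (CellTiter-Fluor, 1 hr at 37C) taken after 23 hr compound treatment of 3T3 Gli1-Luc cells stimulated with conditioned medium. Cells were seeded at 2,000 per well and pre-incubated 4 hr.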

[10] = qHTS assay to identify small molecule agonists of the sonic hedgehog signaling (Shh) pathway (AID 1259368; calls by dose curve;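 note: NIH/3T3-derived 3T3Gli1-Luc cells carrying a stable Gli1-driven firefly luciferase reporter; series mostly up to about 92 µM; nearly all actives have a fitted effect of over 15% in size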)
Procedure, shortened: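 Quantitative high-throughput format using a Gli1-driven firefly luciferase reporter line derived from NIH/3T3 cells. After a 24 hr compound treatment at 37 C and 5% CO2, luminescence reported Gli1 response element activity.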

[11] = qHTS assay to identify small molecule antagonists of the sonic hedgehog signaling (Shh) pathway (AID 1259369; calls by dose curve; note: nearly all actives have a fitted effect of over 45% in size)
Procedure, shortened: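 Stable Gli1-Luc reporter NIH/3T3 clone; quantitative HTS in stimulated mode with conditioned medium. Luminescence measured after 24hr compound treatment at 37 C.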

[12] = biological target: Estrogen receptor beta (Homo sapiens) (UniProt Q92731); test: qHTS assay to identify small molecule agonists of the estrogen receptor beta (ER-beta) signaling pathway (AID 1259377; active = well fitted activation curve with a large enough effect in the signal ratio in the repeat runs, not every such curve was filed as active; the % refers to the signal ratio)
Estrogen receptor beta (Homo sapiens), sequence (Q92731 whole entry, looked up): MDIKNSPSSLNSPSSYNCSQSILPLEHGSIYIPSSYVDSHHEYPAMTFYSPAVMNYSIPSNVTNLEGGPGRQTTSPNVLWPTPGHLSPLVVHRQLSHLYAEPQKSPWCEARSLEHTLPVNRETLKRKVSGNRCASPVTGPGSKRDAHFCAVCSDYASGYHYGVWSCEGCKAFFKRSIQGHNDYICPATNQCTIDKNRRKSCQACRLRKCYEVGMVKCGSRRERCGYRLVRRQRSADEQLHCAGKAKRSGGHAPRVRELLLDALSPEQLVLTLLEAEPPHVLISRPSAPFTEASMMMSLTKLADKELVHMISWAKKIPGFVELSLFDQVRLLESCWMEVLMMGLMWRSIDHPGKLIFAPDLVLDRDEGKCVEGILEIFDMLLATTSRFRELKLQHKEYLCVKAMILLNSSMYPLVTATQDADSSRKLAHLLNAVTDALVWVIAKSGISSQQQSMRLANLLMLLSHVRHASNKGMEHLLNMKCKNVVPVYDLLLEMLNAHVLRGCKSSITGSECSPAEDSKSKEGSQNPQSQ
Procedure, shortened: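 qHTS in ER-beta-UAS-bla HEK293T cells: 6 hr settling, then 16 hr compound at 37C, then LiveBLAzer substrate 2 h at RT before fluorescence reading.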

[13] = biological target: Estrogen receptor beta (Homo sapiens) (UniProt Q92731); test: qHTS assay to identify small molecule antagonists of the estrogen receptor beta (ER-beta) signaling pathway (AID 1259378; active = well fitted inhibition curve with a large enough effect in the signal ratio in the repeat runs, not every such curve was filed as active; the % refers to the signal ratio)
Procedure, shortened: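 ER-beta-UAS-bla HEK293T cells in 2% charcoal-stripped FBS medium treated with compound plus 1nM final 17-beta-estradiol for 16 hr at 37C. Beta-lactamase reporter read by FRET substrate fluorescence after 2 hours at room temperature.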

[14] = qHTS assay to identify small molecule agonists of the androgen receptor (AR) signaling pathway in the presence of an antagonist - cell viability counter screen (AID 1259379);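 note: MDA-kb2 human breast cancer cells carrying an MMTV luciferase reporter; series mostly up to about 92 µM; nearly all actives have a fitted effect of over 25% in size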
Procedure, shortened: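 Nilutamide-containing (3.0uM final) MDA-kb2 cultures, 3,000 cells/well, were treated with compounds across 15 concentrations. After 16 hr at 37C with no CO2, cell viability was determined by CellTiter-Fluor fluorescence in the luciferase assay wells.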

[15] = qHTS assay to identify small molecule agonists of the estrogen receptor beta (ER-beta) signaling pathway - cell viability counter screen (AID 1259380); note: nearly all actives have a fitted effect of over 30% in size; note: potency is the fitted concentration of half-maximal effect
Procedure, shortened: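 Steps: plate ER-beta-UAS-bla HEK293T cells, rest 6 hr; add compounds in DMSO; incubate 16 hr at 37C, 5% CO2; add FRET substrate 2 hr; add CellTiter-Glo, wait 30 min at room temperature; read luminescence.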

[16] = biological target: Androgen receptor (Homo sapiens) (UniProt P10275); test: qHTS assay to identify small molecule agonists of the androgen receptor (AR) signaling pathway in the presence of an antagonist (AID 1259381; calls by dose curve; note: nearly all actives have a fitted effect of over 15% in size)
Procedure, shortened: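 Reporter-gene luminescence from MDA-kb2 cells exposed 16hr at 37C (0% CO2) to 15-point compound titrations with 3.0uM final nilutamide as AR antagonist.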

[17] = qHTS assay to identify small molecule antagonists of the estrogen receptor beta (ER-beta) signaling pathway - cell viability counter screen (AID 1259382); note: series mostly up to about 92 µM; nearly all actives have a fitted effect of over 55% in size
Procedure, shortened: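 Viability is scored by CellTiter-Glo luminescence (30 min, room temperature) in ER-beta-UAS-bla HEK293T wells already read for reporter fluorescence. Compound exposure lasts 16 hr at 37C alongside 1nM 17-beta-estradiol in charcoal-stripped serum medium.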

[18] = biological target: Estrogen receptor (Homo sapiens) (UniProt P03372); test: qHTS assay to identify small molecule agonists of the estrogen receptor alpha (ER-alpha) signaling pathway in the presence of an antagonist (AID 1259383; calls by dose curve; note: top concentration of the series differs between compounds; nearly all actives have a fitted effect of over 15% in size)
Procedure, shortened: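 Readout was ERE-driven luciferase luminescence in VM7Luc4E2 cells, which express full-length ER-alpha endogenously. Compounds were tested at 15 concentrations for 22hr alongside 10.0nM ICI-182,780 (final concentration).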

[19] = qHTS assay to identify small molecule agonists or antagonists of the thyroid stimulating hormone receptor (TSHR) signaling pathway - wild type cell line counter screen (AID 1259384; calls by dose curve)
Procedure, shortened: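 Wild-type Hek293 cells, 800/well, 18 h at 37C, then compound with Ro20-1724 for 30 min RT. cAMP by HTRF (cAMP-d2/anti-cAMP cryptate), 1 h RT, fluorescence read. 15 concentrations, triplicates.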

[20] = qHTS assay to identify small molecule phospholipidosis (PLD) inducers (AID 1259344; active = well fitted curve in the direction sought with a large enough effect; an effect the other way counts as inactive or inconclusive)
Procedure, shortened: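 Read-out is LipidTOX Red fluorescence (ex 595/em 615) imaged in HepG2 cells after 24 h compound exposure at 37 C, with Hoechst nuclear counterstain (ex 352/em 461) allowing per-cell normalisation.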

SMILES	Potency [1]	outcome [2]	outcome [3]	Potency [4]	Potency [5]	Potency [6]	outcome [7]	Potency [8]	Potency [9]	outcome [10]	Potency [11]	Potency [12]	outcome [13]	Potency [14]	Potency [15]	outcome [16]	outcome [17]	outcome [18]	outcome [19]	Potency [20]
CNC(=O)O/N=C/C(C)(C)S(C)(=O)=O	inactive	inactive	inactive	inactive	inactive	inactive	inactive	inactive	inactive	inactive	inactive	inactive	inactive	inactive	inactive	inactive	inactive	inactive	–	–
CCOc1ccc(N)cc1	inactive	inactive	inactive	–	inactive	inactive	inactive	inactive	inactive	inactive	inactive	inactive	inactive	inactive	inactive	–	inactive	inactive	–	–
c1ccc2c(c1)CCCC2	inactive	inactive	inactive	inactive	inactive	inactive	inactive	inactive	inactive	–	inactive	inactive	inactive	inactive	inactive	inactive	inactive	inactive	inactive	–
COP(=S)(OC)Oc1ccc(SC)c(C)c1	inactive	inactive	inactive	–	inactive	inactive	inactive	inactive	inactive	–	inactive	inactive	inactive	inactive	inactive	–	–	inactive	–	inactive
Oc1c(Br)cc(Br)cc1Br	inactive	inactive	inactive	–	inactive	inactive	inactive	inactive	inactive	inactive	inactive	inactive	–	inactive	21.7 µM (active) and inactive	–	–	inactive	–	inactive
C=CC#N	inactive	inactive	inactive	–	inactive	inactive	inactive	inactive	inactive	inactive	inactive	inactive	inactive	inactive	inactive	–	inactive	inactive	–	–
CC(C)(C)C(=O)CCl	inactive	inactive	inactive	inactive	inactive	inactive	inactive	inactive	inactive	inactive	inactive	inactive	inactive	inactive	inactive	inactive	inactive	inactive	–	–
CC12CC1(C)C(=O)N(c1cc(Cl)cc(Cl)c1)C2=O (stereo not given)	inactive	inactive	inactive	1.21 µM (active) and 1.37 µM (active)	–	inactive	inactive	inactive	inactive	inactive	inactive	inactive	inactive	inactive	inactive	inactive	–	–	–	–
OC[C@@H](O)[C@H]1O[C@@H]2O[C@H](C(Cl)(Cl)Cl)O[C@@H]2[C@H]1O	inactive	inactive	inactive	–	inactive	inactive	inactive	inactive	inactive	inactive	inactive	inactive	inactive	inactive	inactive	–	inactive	inactive	–	inactive
CC(C)CCCCCCOC(=O)c1ccccc1C(=O)OCCCCCCC(C)C	inactive	inactive	inactive	inactive	inactive	inactive	inactive	inactive	inactive	inactive	inactive	–	–	inactive	inactive	inactive	–	inactive	inactive	–
Cc1cc(O)ccc1Cl	inactive	inactive	inactive	–	inactive	inactive	inactive	inactive	inactive	–	inactive	inactive	inactive	inactive	inactive	–	inactive	inactive	–	inactive
O=C(O)COc1ccccc1	inactive	inactive	inactive	–	inactive	inactive	inactive	inactive	inactive	inactive	inactive	inactive	inactive	inactive	inactive	–	inactive	inactive	–	inactive
Nc1ccc([As](=O)(O)O)cc1	inactive	inactive	inactive	–	inactive	inactive	inactive	inactive	inactive	–	inactive	inactive	inactive	inactive	inactive	–	inactive	inactive	–	inactive
COC(C)(C)CCCC(C)C/C=C/C(C)=C/C(=O)OC(C)C (stereo not given)	inactive	inactive	inactive	inactive	–	inactive	inactive	inactive	inactive	inactive	inactive	inactive	inactive	inactive	inactive	inactive	inactive	–	–	inactive
CC(C)c1cccc(C(C)C)c1O	43.6 µM (active) and inactive	inactive	inactive	inactive	inactive	inactive	inactive	inactive	inactive	inactive	inactive	inactive	inactive	inactive	inactive	inactive	–	inactive	–	inactive
C=CCN=C=S	inactive	inactive	inactive	–	inactive	inactive	inactive	inactive	inactive	inactive	inactive	–	–	inactive	inactive	–	inactive	inactive	inactive	inactive
O=[N+]([O-])c1cc([As](=O)(O)O)ccc1O	inactive	inactive	inactive	–	inactive	inactive	inactive	inactive	inactive	inactive	inactive	inactive	inactive	inactive	inactive	–	–	inactive	–	inactive
